Compound activity from PubChem BioAssay.
Rows were chosen to be rich in hits. Some 11% of all compounds tested hit in one or more screens of this group.
G9a inh: blocks human histone lysine methyltransferase G9a | Q96KQ7 | Potency, µM (doses to about 102 µM), most hits filed as inhibitors | AID 504332 | G9a H3K9 monomethylation, AlphaScreen, 2 h | actives 8.8% (n = 350,000); also: nearly all actives have a fitted effect of over 75% in size
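Step 1: enzyme (final 20 nM) with compound, 15 min RT. Step 2: substrate peptide 500 nM and SAM 20 uM, 2 h RT. Step 3: anti-H3K9me1 antibody and AlphaScreen beads, 10 min, then plate read.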
BAZ2B block: inhibitors of human BAZ2B bromodomain; Q9UIF8; AlphaScreen BAZ2B-H3K14Ac peptide displacement; actives 4.4% (n = 360,000); Potency, µM (highest dose often 114 µM), usual class: inhibitors; also: nearly all actives have a fitted effect of over 60% in size
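AlphaScreen displacement: compounds (up to 110uM) incubated 30 min at room temperature with a preformed 50 nM BAZ2B/50 nM biotinylated H3K14Ac peptide complex in PBS pH 7.4 with Tween-20. Donor and acceptor beads at 10 ug/mL final added, 20 min light-protected before reading.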
JMJD2A Tudor inh: blocks the human JMJD2A Tudor domain | actives 4.4% (n = 390,000) | O75164 | AlphaScreen JMJD2A-Tudor / H3K4me3 peptide binding | Potency, µM (series often up to 114 µM), hits mostly inhibitors; also: nearly all actives have a fitted effect of over 50% in size
PLK1 PBD block: inhibitors of human PLK1 polo-box domain binding. P53350. Plk1 PBD binding of FITC phosphopeptide, fluorescence polarization. Potency, µM, most hits filed as inhibitors. actives 2.8% (n = 360,000); also: series mostly up to about 57 µM; nearly all actives have a fitted effect of over 65% in size
VDR inh: blocks the human vitamin D receptor; VDR-SRC2-3 peptide fluorescence polarization, 2 h; Potency, µM, actives largely listed as inhibitors; P11473; actives 0.93% (n = 400,000)
Target sequence (P11473 whole entry, looked up): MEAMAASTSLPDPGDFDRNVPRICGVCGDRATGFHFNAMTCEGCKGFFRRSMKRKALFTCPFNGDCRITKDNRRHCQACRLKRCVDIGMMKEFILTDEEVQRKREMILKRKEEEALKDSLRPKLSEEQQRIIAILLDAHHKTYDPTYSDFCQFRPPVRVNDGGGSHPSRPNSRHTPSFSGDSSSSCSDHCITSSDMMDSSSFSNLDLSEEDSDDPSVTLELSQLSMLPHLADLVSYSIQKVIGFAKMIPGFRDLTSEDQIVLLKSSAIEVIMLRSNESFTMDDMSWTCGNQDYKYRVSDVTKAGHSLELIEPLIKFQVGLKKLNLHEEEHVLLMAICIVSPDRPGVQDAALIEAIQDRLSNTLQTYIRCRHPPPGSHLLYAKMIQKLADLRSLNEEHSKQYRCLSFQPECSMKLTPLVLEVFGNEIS
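Fluorescence polarization assay measuring small-molecule disruption of VDR binding to the coregulator peptide SRC2-3. Compounds were pin-transferred (23 nl) into the reagent mix and incubated 2 h at room temperature before reading.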
HP1b chromo inh: HP1-beta chromodomain-methylated histone interaction inhibition; AlphaScreen HP1-beta / biotin-H3K9me3 peptide binding; Potency, µM (series often up to 114 µM), most hits filed as inhibitors; actives 0.56% (n = 390,000); P83916; also: nearly all actives have a fitted effect of over 70% in size
Target sequence (P83916 whole entry, looked up): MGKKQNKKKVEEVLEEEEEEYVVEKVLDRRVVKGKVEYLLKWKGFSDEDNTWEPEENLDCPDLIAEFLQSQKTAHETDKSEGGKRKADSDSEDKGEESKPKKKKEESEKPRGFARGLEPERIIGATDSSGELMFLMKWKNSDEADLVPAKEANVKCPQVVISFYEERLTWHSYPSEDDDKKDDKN
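HP1-beta protein (50 nM final) preincubated 30 min at room temperature with biotinylated H3(1-18)K9me3 peptide (50 nM) in PBS pH 7.4, 0.01% Tween-20, then compound added for 30 min. AlphaScreen streptavidin donor/nickel chelate acceptor beads (10 ug/mL final), 30 min dark, luminescence read.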
Each line names hits and unclear results; the compound was inactive in the other large screens. Calls follow the shape of the dose curve; as a rule, active = well fitted curve in the direction sought with a large enough effect; inconclusive = small, poorly fitted or top-dose-only effect, or another doubt; inactive = no such curve, though single readings can be large; an effect the other way counts as inactive or inconclusive.

COc1ccccc1CNC(=O)CCc1c(C)c2cc3c(C)c(C)oc3cc2oc1=O	none (no result: PLK1 PBD block)
S=c1[nH]nc(COc2ccc(Cl)cc2)n1-c1ccc(Cl)cc1	BAZ2B block inconclusive, JMJD2A Tudor inh inconclusive, PLK1 PBD block inconclusive
O=C(c1cccc(NS(=O)(=O)c2cccc(C(F)(F)F)c2)c1)N1CCOCC1	none
COc1ccc(C(=O)OCC(=O)c2ccc(Br)s2)c(OC)c1	none
CC(C)(C)c1ccc(Cn2nnc3c(=O)[nH]c(C4CCN(C(=O)c5ccco5)CC4)nc32)cc1	G9a inh inconclusive, BAZ2B block inconclusive, JMJD2A Tudor inh 79.4µM, PLK1 PBD block inconclusive
COc1cc(NC(=O)N[C@@H](Cc2c[nH]c3ccccc23)C(=O)O)c(C(=O)O)cc1OC	none
CCc1ccc(CN2CCc3nc(Nc4ccccc4)ncc3C2)cc1	none (no result: PLK1 PBD block)
O=[N+]([O-])c1ccc(Cl)c(-c2ccc(/C=N/c3c(-c4ccco4)nc4ccccn34)o2)c1	G9a inh inconclusive, BAZ2B block inconclusive, JMJD2A Tudor inh inconclusive, VDR inh inconclusive, HP1b chromo inh inconclusive
Cc1ccc(C2C(C#N)=C(N)Oc3cc(N)ccc32)cc1 (stereo not given)	BAZ2B block inconclusive, JMJD2A Tudor inh inconclusive (no result: G9a inh)
Cc1noc(C(=O)Nc2ccccc2C(F)(F)F)c1Cl	PLK1 PBD block 30µM
Oc1c(C(Nc2ccccn2)c2cccnc2)cc(Cl)c2cccnc12 (stereo not given)	G9a inh 28µM, BAZ2B block 11µM, JMJD2A Tudor inh 40µM, PLK1 PBD block inconclusive, VDR inh inconclusive
Cc1cc(F)ccc1NC(=O)C1CCCN(C(=O)c2cnn(-c3ccccc3)c2-n2cccc2)C1 (stereo not given)	none (no result: PLK1 PBD block)
Cn1c(SCc2cccc(Br)c2)nc2c1c(=O)[nH]c(=O)n2C	none
CC(=O)Nc1ccc(NC(=S)Nc2ccccc2)cc1	none
O=C1c2oc3ccc(Cl)cc3c(=O)c2C(c2ccco2)N1CCN1CCOCC1 (stereo not given)	G9a inh 11.2µM
CC1=NN(c2ccc(Br)cc2)C(=O)/C1=C/c1ccc(-c2ccccc2C(=O)O)o1	G9a inh 35µM, BAZ2B block 35µM, JMJD2A Tudor inh 32µM, PLK1 PBD block 12µM, VDR inh inconclusive, HP1b chromo inh inconclusive
CCc1nn(CC(=O)Nc2ccc(C)cc2C)c(=O)c2cc3sccc3n12	none (no result: PLK1 PBD block)
N#Cc1ccccc1OCC(O)CNCCNC(=O)Nc1ccccc1 (stereo not given)	none (no result: BAZ2B block, JMJD2A Tudor inh, PLK1 PBD block, HP1b chromo inh)
CCOc1ccccc1C1C(C(=O)N2CCCCC2)=C(C)Nc2nc3ccccc3n21 (stereo not given)	none (no result: PLK1 PBD block)
CC1CCN(S(=O)(=O)c2ccc(C(=O)OC(C)C(=O)NC3CCCCC3C)cc2)CC1 (stereo not given)	G9a inh 31.6µM
CCOc1ccccc1OCCCC(=O)Nc1cccc(-n2cnnn2)c1C	G9a inh inconclusive
COC(=O)c1sc(-c2ccc(Cl)cc2)cc1NC(=O)/C=C/C(=O)O	VDR inh 32µM
COc1ccccc1N1CCN(C2CCN(C(=O)c3ccc(F)cc3)CC2)CC1	none
O=C(Nc1ccc(F)cc1)c1ccccc1F	none
Cc1ccc(-c2nnc(Nc3ccccc3)c3ccccc23)cc1S(=O)(=O)NCC1CCCO1 (stereo not given)	none
O=C(O)c1cc(-c2ccc(/C=c3\sc4nc5ccc(Br)cc5n4c3=O)o2)ccc1Cl	G9a inh 0.79µM, BAZ2B block 18µM (no result: JMJD2A Tudor inh, PLK1 PBD block, VDR inh, HP1b chromo inh)
CN(C)CCCN(C(=O)c1ccc(S(=O)(=O)N2CCOCC2)cc1)c1nc2cc3c(cc2s1)OCO3	none (no result: G9a inh)
CSCC[C@H](NC(=O)N1CCn2c1nc1ccccc12)C(=O)NCC1CCCO1 (stereo not given in full)	none
CS(=O)(=O)c1nc(S(=O)(=O)c2ccc(Cl)cc2)c(NCc2ccccn2)s1	G9a inh 40µM
CCOc1ccc(C(=O)NCCc2csc(-c3cccc(C)c3)n2)cc1	none (no result: PLK1 PBD block)
O=C(Nc1ccccc1C(=O)Nc1ccncc1)c1ccccc1	none
COc1ccc(S(=O)(=O)NC2CC2)cc1C(=O)N1CCOCC1	PLK1 PBD block 7.5µM, VDR inh inconclusive, HP1b chromo inh inconclusive
Cn1c(N2CCOCC2)nc2c1c(=O)n(Cc1ccc(Cl)c(Cl)c1)c(=O)n2C	none
COc1ccc(S(=O)(=O)N2CCCCCC2)cc1C(=O)N1CCN(c2ccccc2O)CC1	VDR inh inconclusive
CCCN1C2CCCC1CC(NC(=O)NC1CCCCC1)C2 (stereo not given)	none
CNC(=O)C1(CC(C)C)C=CCN1C(C)=O (stereo not given)	none
COc1cc(/C=C/C(=O)Nc2cc(C(F)(F)F)ccc2Cl)cc(OC)c1OC	PLK1 PBD block 26.7µM
C/C(=N\Nc1ccccc1)c1cc2ccccc2oc1=O	G9a inh 35.5µM, JMJD2A Tudor inh inconclusive
Cc1ccccc1OCC(=O)OC(C)CN1CCN(C)CC1 (stereo not given)	G9a inh 50.1µM, BAZ2B block inconclusive, JMJD2A Tudor inh inconclusive
COC(=O)c1ccc(N2CCC(C)CC2)c(N)c1	G9a inh 8.91µM, JMJD2A Tudor inh inconclusive, PLK1 PBD block 21.2µM, VDR inh inconclusive, HP1b chromo inh inconclusive
COC(=O)C1=C(C)N(CCc2ccccc2)C(=O)/C1=C\c1ccco1	G9a inh 32µM, BAZ2B block 35µM, JMJD2A Tudor inh 40µM
CCCS(=O)(=O)c1nc(S(=O)(=O)c2ccc(C)cc2)c(N2CC(C)OC(C)C2)s1 (stereo not given)	G9a inh 50µM
NC(=O)N/N=C/c1c(F)c(F)c(F)c(F)c1F	JMJD2A Tudor inh 11.2µM, PLK1 PBD block 21.2µM, VDR inh 25.1µM (no result: G9a inh)
CCN(CC)CCCN1C(=O)C(=O)/C(=C(/O)c2ccc(OC)c(Cl)c2)C1c1ccco1 (stereo not given)	G9a inh 45µM (no result: JMJD2A Tudor inh, PLK1 PBD block, VDR inh, HP1b chromo inh)
COc1cc(OC)cc(-c2n[nH]c(=S)n2-c2ccc3c(c2)OCO3)c1	G9a inh 1.8µM, JMJD2A Tudor inh 20µM
Cc1[nH]c2ccccc2c1C(=O)COC(=O)C1CC(O)CN1S(=O)(=O)c1ccc(Cl)cc1 (stereo not given)	JMJD2A Tudor inh 31.6µM, VDR inh inconclusive
O=C1c2ccccc2C(=O)N1c1noc2ccccc12	none (no result: G9a inh, BAZ2B block, PLK1 PBD block, VDR inh, HP1b chromo inh)
O=C(OCC#CCSc1nnc(-c2cccc3ccccc23)o1)c1ccc(F)nc1	none (no result: G9a inh, BAZ2B block, PLK1 PBD block, VDR inh, HP1b chromo inh)
CC1(C)OC(=O)C2(Cc3cc([N+](=O)[O-])ccc3N3CCCCCC32)C(=O)O1 (stereo not given)	none (no result: G9a inh, BAZ2B block, PLK1 PBD block)
COC(=O)/C(=C/c1c[nH]c2ccccc12)[N+](=O)[O-]	G9a inh inconclusive, PLK1 PBD block 2.4µM
